Experimental data published in the supplement of paper PMC11732987, “Enantioselective OTUD7B fragment discovery through chemoproteomics screening and high-throughput optimisation” (Communications Chemistry, 2025).

Experiments:
Assay in all cases: log2 ratio of Biotin-Ahx-Ub-VS probe labelling (fragment/DMSO); higher = less target engagement (more negative = stronger competition), active = hit call of the paper (q ≤ 0.05, log2 ratio ≤ -1)
Settings in all cases: compound concentration: 200 uM; treatment time: 3 h
[1] = target: T1, OTUD6B (UniProt Q8N6M0)
T1 sequence (whole entry): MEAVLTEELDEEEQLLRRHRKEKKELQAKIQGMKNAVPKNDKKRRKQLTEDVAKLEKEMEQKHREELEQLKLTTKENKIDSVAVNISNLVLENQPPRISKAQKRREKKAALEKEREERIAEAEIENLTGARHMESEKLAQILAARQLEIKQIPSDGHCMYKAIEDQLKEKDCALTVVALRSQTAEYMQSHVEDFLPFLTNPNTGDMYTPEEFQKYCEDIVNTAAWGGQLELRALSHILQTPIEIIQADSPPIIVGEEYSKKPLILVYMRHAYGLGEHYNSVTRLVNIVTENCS
Outline: (§1)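 Triplicate samples of HEK293T lysate, 495 µg each, received fragment at 200 µM or vehicle for 3 h, followed by Biotin-Ahx-Ub-VS (0.5 µM final) for 1 h. After NeutrAvidin enrichment of labelled DUBs and LysC/trypsin digestion, peptides were run by diaPASEF LC-MS/MS. The values are average log2 fragment/vehicle ratios from global-median-normalised Spectronaut label-free quantities, tested by unpaired t-test on proteins having ≥2 unique peptides.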

[2] = target: T2, OTUD7B (UniProt Q6GQQ9)
T2 sequence (whole entry): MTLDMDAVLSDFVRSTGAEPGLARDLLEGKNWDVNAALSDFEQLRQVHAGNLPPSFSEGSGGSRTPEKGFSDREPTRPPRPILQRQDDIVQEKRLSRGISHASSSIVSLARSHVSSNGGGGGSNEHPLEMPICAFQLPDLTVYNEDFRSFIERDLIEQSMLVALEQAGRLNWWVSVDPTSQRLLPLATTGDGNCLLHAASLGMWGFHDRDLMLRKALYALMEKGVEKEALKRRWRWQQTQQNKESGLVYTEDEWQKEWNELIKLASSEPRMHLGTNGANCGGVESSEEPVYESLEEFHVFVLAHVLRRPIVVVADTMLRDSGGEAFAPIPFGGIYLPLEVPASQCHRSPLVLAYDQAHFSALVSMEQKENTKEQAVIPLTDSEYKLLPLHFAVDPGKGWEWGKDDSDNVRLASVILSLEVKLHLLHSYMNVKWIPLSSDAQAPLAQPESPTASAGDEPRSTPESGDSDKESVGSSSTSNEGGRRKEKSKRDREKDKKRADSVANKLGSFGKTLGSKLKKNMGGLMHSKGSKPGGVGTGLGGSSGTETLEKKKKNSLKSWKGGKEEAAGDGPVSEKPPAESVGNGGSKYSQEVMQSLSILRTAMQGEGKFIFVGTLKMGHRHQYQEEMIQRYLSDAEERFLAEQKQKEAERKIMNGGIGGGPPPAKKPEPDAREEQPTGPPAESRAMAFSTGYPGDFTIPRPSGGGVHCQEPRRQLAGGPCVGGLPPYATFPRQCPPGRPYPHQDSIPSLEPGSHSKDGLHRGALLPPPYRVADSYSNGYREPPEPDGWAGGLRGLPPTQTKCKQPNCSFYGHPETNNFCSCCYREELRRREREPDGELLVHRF
Outline: as §1

[3] = target: PRPF8 (UniProt Q6P2Q9)
Outline: as §1

[4] = target: T3, PSMD7 (UniProt P51665)
T3 sequence (whole entry): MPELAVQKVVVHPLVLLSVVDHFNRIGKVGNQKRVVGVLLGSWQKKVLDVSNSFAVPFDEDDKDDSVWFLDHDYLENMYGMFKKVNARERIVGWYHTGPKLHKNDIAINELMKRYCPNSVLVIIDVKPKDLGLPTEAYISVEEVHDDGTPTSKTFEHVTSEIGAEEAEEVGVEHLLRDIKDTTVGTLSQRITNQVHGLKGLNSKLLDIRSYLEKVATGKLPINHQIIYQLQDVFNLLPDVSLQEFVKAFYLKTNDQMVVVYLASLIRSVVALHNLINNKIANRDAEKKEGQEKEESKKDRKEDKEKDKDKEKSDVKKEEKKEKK
Outline: as §1

[5] = target: UCHL1 (UniProt P09936)
Outline: as §1

[6] = target: T4, UCHL3 (UniProt P15374)
T4 sequence (whole entry): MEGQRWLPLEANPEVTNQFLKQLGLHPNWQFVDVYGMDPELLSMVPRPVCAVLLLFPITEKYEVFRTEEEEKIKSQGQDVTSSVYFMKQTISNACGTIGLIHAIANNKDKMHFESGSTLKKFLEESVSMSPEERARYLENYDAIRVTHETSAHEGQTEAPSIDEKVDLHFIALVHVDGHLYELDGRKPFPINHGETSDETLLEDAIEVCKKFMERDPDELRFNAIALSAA
Outline: as §1

[7] = target: T5, UCHL5 (UniProt Q9Y5K5)
T5 sequence (whole entry): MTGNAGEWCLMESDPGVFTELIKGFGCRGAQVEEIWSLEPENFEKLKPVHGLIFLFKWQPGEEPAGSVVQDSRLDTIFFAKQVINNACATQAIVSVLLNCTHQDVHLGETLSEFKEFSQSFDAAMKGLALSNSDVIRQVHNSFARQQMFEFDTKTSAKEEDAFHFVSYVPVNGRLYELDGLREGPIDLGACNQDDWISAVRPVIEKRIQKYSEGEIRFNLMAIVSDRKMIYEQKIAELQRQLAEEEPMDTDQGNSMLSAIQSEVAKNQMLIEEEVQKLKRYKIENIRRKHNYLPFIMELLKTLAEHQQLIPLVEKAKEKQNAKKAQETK
Outline: as §1

[8] = target: USP10 (UniProt Q14694)
Outline: as §1

[9] = target: T6, USP15 (UniProt Q9Y4E8)
T6 sequence (whole entry): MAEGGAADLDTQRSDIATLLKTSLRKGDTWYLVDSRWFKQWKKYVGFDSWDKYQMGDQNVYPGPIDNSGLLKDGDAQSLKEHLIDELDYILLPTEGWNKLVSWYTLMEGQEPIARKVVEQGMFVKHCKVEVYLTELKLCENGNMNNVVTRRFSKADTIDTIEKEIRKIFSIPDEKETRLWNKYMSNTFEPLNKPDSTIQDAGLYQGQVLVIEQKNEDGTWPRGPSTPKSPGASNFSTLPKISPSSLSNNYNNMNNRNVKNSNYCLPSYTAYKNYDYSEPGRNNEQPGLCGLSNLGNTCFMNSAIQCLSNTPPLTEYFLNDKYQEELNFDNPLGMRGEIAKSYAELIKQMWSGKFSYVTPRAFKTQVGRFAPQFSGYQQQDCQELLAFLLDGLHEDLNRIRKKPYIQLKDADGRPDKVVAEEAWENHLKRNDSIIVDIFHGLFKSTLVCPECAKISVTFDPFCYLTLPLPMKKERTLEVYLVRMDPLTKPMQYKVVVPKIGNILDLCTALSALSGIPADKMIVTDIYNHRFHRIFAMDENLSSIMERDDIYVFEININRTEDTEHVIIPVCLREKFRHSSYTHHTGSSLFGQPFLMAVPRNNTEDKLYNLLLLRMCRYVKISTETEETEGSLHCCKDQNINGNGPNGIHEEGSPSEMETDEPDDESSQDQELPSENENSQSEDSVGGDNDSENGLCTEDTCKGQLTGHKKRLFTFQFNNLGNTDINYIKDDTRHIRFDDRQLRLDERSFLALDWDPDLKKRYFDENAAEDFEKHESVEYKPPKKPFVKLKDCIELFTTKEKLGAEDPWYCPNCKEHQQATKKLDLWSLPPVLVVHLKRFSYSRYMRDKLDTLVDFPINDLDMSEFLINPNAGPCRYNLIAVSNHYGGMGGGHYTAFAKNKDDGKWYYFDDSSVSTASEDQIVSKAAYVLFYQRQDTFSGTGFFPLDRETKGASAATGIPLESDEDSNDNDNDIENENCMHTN
Outline: as §1

[10] = target: USP16 (UniProt Q9Y5T5)
Outline: as §1

Measured: log2 ratio of Biotin-Ahx-Ub-VS probe labelling

USP10, sequence (Q14694 whole entry): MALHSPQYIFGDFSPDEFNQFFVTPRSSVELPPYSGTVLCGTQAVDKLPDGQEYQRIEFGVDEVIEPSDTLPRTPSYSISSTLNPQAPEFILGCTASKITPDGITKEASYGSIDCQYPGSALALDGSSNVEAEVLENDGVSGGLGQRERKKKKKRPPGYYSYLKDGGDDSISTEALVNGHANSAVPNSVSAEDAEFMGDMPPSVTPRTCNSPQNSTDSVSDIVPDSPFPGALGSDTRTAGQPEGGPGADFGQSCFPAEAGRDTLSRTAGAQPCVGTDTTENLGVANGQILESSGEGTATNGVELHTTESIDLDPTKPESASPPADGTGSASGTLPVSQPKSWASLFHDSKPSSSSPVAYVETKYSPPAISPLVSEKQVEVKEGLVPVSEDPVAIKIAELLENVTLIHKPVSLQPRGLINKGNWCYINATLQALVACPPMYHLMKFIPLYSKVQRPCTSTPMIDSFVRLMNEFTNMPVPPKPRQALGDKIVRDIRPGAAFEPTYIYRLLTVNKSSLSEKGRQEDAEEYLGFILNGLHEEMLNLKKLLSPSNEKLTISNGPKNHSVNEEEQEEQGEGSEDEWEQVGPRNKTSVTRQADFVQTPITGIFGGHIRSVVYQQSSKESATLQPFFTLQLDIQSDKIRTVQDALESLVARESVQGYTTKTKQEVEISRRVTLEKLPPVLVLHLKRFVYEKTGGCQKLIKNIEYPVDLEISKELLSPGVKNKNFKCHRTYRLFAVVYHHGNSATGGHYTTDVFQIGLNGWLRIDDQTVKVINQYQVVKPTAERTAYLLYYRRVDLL
UCHL1, sequence (P09936 whole entry, looked up): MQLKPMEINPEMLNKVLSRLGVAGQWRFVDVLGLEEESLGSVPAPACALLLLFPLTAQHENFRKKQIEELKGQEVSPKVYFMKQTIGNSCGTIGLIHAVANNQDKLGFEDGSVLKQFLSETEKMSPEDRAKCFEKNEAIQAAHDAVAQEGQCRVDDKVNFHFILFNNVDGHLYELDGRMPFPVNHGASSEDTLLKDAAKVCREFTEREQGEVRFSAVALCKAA
USP16, sequence (Q9Y5T5 whole entry, looked up): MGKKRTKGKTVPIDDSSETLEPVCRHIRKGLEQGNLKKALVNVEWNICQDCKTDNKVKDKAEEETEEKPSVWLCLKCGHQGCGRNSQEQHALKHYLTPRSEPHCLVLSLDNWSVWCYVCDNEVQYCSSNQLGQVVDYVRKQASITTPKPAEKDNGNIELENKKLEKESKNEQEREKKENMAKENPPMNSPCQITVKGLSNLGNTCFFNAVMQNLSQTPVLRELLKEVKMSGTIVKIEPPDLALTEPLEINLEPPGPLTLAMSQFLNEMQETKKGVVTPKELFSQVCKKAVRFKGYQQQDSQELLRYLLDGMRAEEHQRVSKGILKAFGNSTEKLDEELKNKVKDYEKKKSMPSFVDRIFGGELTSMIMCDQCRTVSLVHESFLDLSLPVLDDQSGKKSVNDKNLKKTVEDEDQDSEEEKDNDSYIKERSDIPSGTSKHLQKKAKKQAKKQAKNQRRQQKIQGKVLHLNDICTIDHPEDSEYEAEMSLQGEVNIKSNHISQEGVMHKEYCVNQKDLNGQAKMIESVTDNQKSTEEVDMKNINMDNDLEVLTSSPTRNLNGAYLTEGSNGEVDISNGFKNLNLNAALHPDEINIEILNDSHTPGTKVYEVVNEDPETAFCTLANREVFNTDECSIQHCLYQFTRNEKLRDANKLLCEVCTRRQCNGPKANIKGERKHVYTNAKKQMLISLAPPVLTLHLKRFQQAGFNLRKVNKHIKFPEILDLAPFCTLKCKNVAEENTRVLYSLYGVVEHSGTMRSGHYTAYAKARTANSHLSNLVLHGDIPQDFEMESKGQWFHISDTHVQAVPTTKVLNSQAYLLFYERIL

Cc1ncc2c(n1)CCN(C(=O)CCl)C2
inactive: [1] -0.152 | [2] -0.47 | [3] 0.0188 | [4] 0.0625 | [5] -0.771 | [6] 0.268 | [7] 0.0568 | [8] -0.242 | [9] -0.636 | [10] -0.136
